In the supplement of paper PMC10037445:
Whole data set: some 2,900 compounds, median “NF-kB SEAP reporter activity, fold change vs agonist alone” near 0.99, cut for the highest 2% near 2.6. Shown is part of a subset that was picked to be rich in the highest values.

Key:
[1] = system: RAW-Dual; experiment: NF-kB SEAP reporter activity, fold change vs agonist alone; cytotoxicity flag (confluency mask): not cytotoxic; higher = enhanced NF-kB activity
How it was run: (§1)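 After 50 nL of library stock was delivered by pin tool to RAW-Dual macrophages (50,000 cells/well, DMEM, 384-well plates), a PRR agonist was added 1 h later and the plates were kept at 37 °C, 5% CO2. Twenty hours later, IRF was read from supernatant by QuantiLuc luminescence and NF-κB by QuantiBlue absorbance at 620 nm. Reporter activity is stated as fold change over agonist-alone wells. Wells with IncuCyte confluency under 70% of agonist controls in both mask sets were counted as cytotoxic.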

[2] = system: RAW-Dual; experiment: NF-kB SEAP reporter activity, fold change vs agonist alone; higher = enhanced NF-kB activity; settings: library stock concentration (final ~1000-fold dilution): 10 mM
How it was run: as §1

[3] = system: RAW-Dual; experiment: NF-kB SEAP reporter activity, fold change vs agonist alone; cytotoxicity flag (confluency mask): cytotoxic (confluency <70% of control); higher = enhanced NF-kB activity
How it was run: as §1

[4] = agonist: ODN 1826 (TLR9) 0.5 ug/mL
[5] = agonist: Pam2CSK4 (TLR2/6) 0.1 ug/mL
[6] = agonist: Pam3CSK4 (TLR2/1) 0.1 ug/mL
[7] = cytotoxicity flag (confluency mask): not cytotoxic, agonist: Imiquimod (TLR7) […]
[8] = cytotoxicity flag (confluency mask): not cytotoxic, agonist: MPLA (TLR4) […]
[9] = cytotoxicity flag (confluency mask): cytotoxic (confluency <70% of control), agonist: Imiquimod (TLR7) […]
[10] = cytotoxicity flag (confluency mask): cytotoxic (confluency <70% of control), agonist: MPLA (TLR4) […]

Question: `CC(=O)OC1(C(C)=O)CCC2C3C=C(C)C4=CC(=O)CCC4(C)C3CCC21C` (stereo not drawn) (library stock concentration (final ~1000-fold dilution): 10 mM) was tested. Which “NF-kB SEAP reporter activity” value ([1]; agonist: LPS (TLR4) 0.1 ug/mL) did it give?
Answer: 0.908

Question: What about the “NF-kB SEAP reporter activity” value [1, 4] of the same molecule?
Answer: 1.22

Question: And the “NF-kB SEAP reporter activity” value [1, 5]?
Answer: 1.13

Question: What about the “NF-kB SEAP reporter activity” value [1, 6] of the same molecule?
Answer: 1.27

Question: How did the “NF-kB SEAP reporter activity” value [2, 7] turn out when `CC(=O)OC1(C(C)=O)CCC2C3C=C(C)C4=CC(=O)CCC4(C)C3CCC21C` (stereo not drawn) was run?
Answer: 1.21

Question: And the “NF-kB SEAP reporter activity” value [2, 8]?
Answer: 1.14

Question: With `O=C(NC1=CC(=O)[C@@H]2O[C@@H]2[C@@H]1O)c1ccccc1O` (library stock concentration (final ~1000-fold dilution): 10 mM) as the molecule, how does the “NF-kB SEAP reporter activity” value ([1]; agonist: LPS (TLR4) 0.1 ug/mL) read?
Answer: 0.954

Question: And the “NF-kB SEAP reporter activity” value [1, 4]?
Answer: 0.718

Question: What about the “NF-kB SEAP reporter activity” value [1, 5] of the same molecule?
Answer: 0.356

Question: What about the “NF-kB SEAP reporter activity” value [1, 6] of the same molecule?
Answer: 0.314

Question: Which “NF-kB SEAP reporter activity” value [2, 7] does the source give for `O=C(NC1=CC(=O)[C@@H]2O[C@@H]2[C@@H]1O)c1ccccc1O` here?
Answer: 0.849

Question: What about the “NF-kB SEAP reporter activity” value [2, 8] of the same molecule?
Answer: 0.949

Question: Which results are given for `CS(=O)(=O)O.O=C(OC1CC2CC3CC(C1)N2CC3=O)c1c[nH]c2ccccc12` (stereo not drawn)?
Answer: NF-kB SEAP reporter activity [2, 7]: 0.712; NF-kB SEAP reporter activity [2, 8]: 0.75

Question: How did the “NF-kB SEAP reporter activity” value ([1]; agonist: LPS (TLR4) 0.1 ug/mL) turn out when `CS(=O)(=O)O.O=C(OC1CC2CC3CC(C1)N2CC3=O)c1c[nH]c2ccccc12` (stereo not drawn) (library stock concentration (final ~1000-fold dilution): 10 mM) was run?
Answer: 0.646

Question: And the “NF-kB SEAP reporter activity” value [1, 4]?
Answer: 0.571

Question: What about the “NF-kB SEAP reporter activity” value [1, 5] of the same molecule?
Answer: 0.906

Question: What about the “NF-kB SEAP reporter activity” value [1, 6] of the same molecule?
Answer: 0.497

Question: With `CCNC(=O)C#Cc1ccc2c(c1)NC(=O)/C2=C(\Nc1ccc(CN(C)C)cc1)c1ccccc1` (library stock concentration (final ~1000-fold dilution): 10 mM) as the molecule, how does the “NF-kB SEAP reporter activity” value ([3]; agonist: LPS (TLR4) 0.1 ug/mL) read?
Answer: 0.241

Question: And the “NF-kB SEAP reporter activity” value [3, 4]?
Answer: 0.173

Question: What about the “NF-kB SEAP reporter activity” value [3, 5] of the same molecule?
Answer: 0.074

Question: And the “NF-kB SEAP reporter activity” value [3, 6]?
Answer: 0.121

Question: How did the “NF-kB SEAP reporter activity” value [2, 9] turn out when `CCNC(=O)C#Cc1ccc2c(c1)NC(=O)/C2=C(\Nc1ccc(CN(C)C)cc1)c1ccccc1` was run?
Answer: 0.134

Question: And the “NF-kB SEAP reporter activity” value [2, 10]?
Answer: 0.297

Question: `Cc1cnc(Nc2ccc(OCCN3CCCC3)cc2)nc1Nc1cccc(S(=O)(=O)NC(C)(C)C)c1` was tested. Which “NF-kB SEAP reporter activity” value [2, 9] did it give?
Answer: 3.13

Question: And the “NF-kB SEAP reporter activity” value [2, 10]?
Answer: 2.73

Question: For `C=CCn1c(=O)c2cnc(Nc3ccc(N4CCN(C)CC4)cc3)nc2n1-c1cccc(C(C)(C)O)n1`, which “NF-kB SEAP reporter activity” value [2, 9] is on record?
Answer: 1.14

Question: What about the “NF-kB SEAP reporter activity” value [2, 10] of the same molecule?
Answer: 0.798

Question: For `C=CC(=O)Nc1cccc(Sc2nc(Nc3ccc(N4CCN(C)CC4)cc3)ncc2Cl)c1` (library stock concentration (final ~1000-fold dilution): 10 mM), which “NF-kB SEAP reporter activity” value ([1]; agonist: LPS (TLR4) 0.1 ug/mL) is on record?
Answer: 0.254

Question: And the “NF-kB SEAP reporter activity” value [1, 4]?
Answer: 0.205

Question: And the “NF-kB SEAP reporter activity” value [1, 5]?
Answer: 0.0814

Question: What about the “NF-kB SEAP reporter activity” value [1, 6] of the same molecule?
Answer: 0.268

Question: Which “NF-kB SEAP reporter activity” value ([3]; agonist: LPS (TLR4) 0.1 ug/mL) does the source give for `CCN(CC)CCOc1ccc(Nc2ncc3cc(-c4c(Cl)cccc4Cl)c(=O)n(C)c3n2)cc1` (library stock concentration (final ~1000-fold dilution): 10 mM) here?
Answer: 0.238

Question: What about the “NF-kB SEAP reporter activity” value [3, 4] of the same molecule?
Answer: 0.236

Question: And the “NF-kB SEAP reporter activity” value [3, 5]?
Answer: 0.0747

Question: What about the “NF-kB SEAP reporter activity” value [3, 6] of the same molecule?
Answer: 0.145

Question: Which results are given for `C=CC(=O)Nc1cccc(Nc2nc(Nc3ccc(OCCOC)cc3)ncc2F)c1`?
Answer: NF-kB SEAP reporter activity [2, 7]: 1.11; NF-kB SEAP reporter activity [2, 8]: 1.69
